# Experimental data published in the supplement of paper PMC10849652.
# About 7,900 targets were measured; listed, in parts, are those with a hit and a random draw of the rest. About 0.6% of all pairs of compound and target were hits. A number with no mark means an inactive call.
# How the values were obtained:
# Assay in all cases: log2 fold change, soluble protein after heating vs DMSO (PISA); higher = thermal stabilisation; K562 cells, 10 uM, 30 min; active = over 0.2 and 3.5 SD of the protein, either way, in both replicates (recomputed)
# [1] = compound: CC[C@@H]1C(=O)N(C)c2cnc(Nc3ccc(C(=O)NC4CCN(C)CC4)cc3OC)nc2N1C1CCCC1
# In short: (§1)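 Soluble protein was defined as the supernatant after 21,000xg for 90 min. It came from K562 cells at 2×10^6 cells/mL given 10 μM compound for 30 min, heated in aliquots for 3 min across 48°C-58°C, pooled, and extracted in PBS with 0.5% NP-40 at 4°C, and was quantified by TMTpro 16plex LC-MS/MS with equalised channel sums. Thermal stability against control samples, from duplicates, is reported as log2 fold change.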
# [2] = compound: CC[C@@H]1C(=O)N(C)c2cnc(Nc3ccc(C(=O)N[C@H]4CC[C@H](N5CCN(CC6CC6)CC5)CC4)cc3OC)nc2N1C(C)C [volasertib]
# In short: as §1
# [3] = compound: CC[C@H](C)N1C=C(C2=C(C=C(C=C21)C3=CN=C(C=C3)N4CCNCC4)C(=O)NCC5=C(C=C(NC5=O)C)C)C
# In short: as §1
# [4] = compound: CC[C@H](C)[C@@H](C(=O)N[C@@H]([C@@H](C)O)C(=O)N[C@@H](CC(C)C)C(=O)[C@]1(CO1)C)NC(=O)[C@H]([C@@H](C)CC)N(C)C(=O)C [epoxomicin]
# In short: as §1
# [5] = compound: CCn1c(C(=O)N(C2CC2)C2CC2)cc2c3c(ncn3C)c(Nc3cc(C)n(C)n3)nc21
# In short: as §1
# [6] = compound: CCn1cc(-c2ccnc3[nH]c(-c4cccc(CN(C)C)c4)cc23)c(-c2ccc(NC(=O)N(C)C)cc2)n1
# In short: as §1
# [7] = compound: CN(C)CC(=O)Nc1ccc2[nH]c(=O)c3ccccc3c2c1
# In short: as §1
# [8] = compound: CN(CCOC1=CC=C(C=C1)C[C@H]2C(=O)NC(=O)S2)C3=CC=CC=N3 (racemic) [rosiglitazone]
# In short: as §1
# [9] = compound: CN1C2=C(C3=C1C(=O)N(N=C3)CC4=CC(=CC=C4)N)SC(=C2)S(=O)C
# In short: as §1
# [10] = compound: CN1CCC(CNc2ccc3ncc(-c4cccc(OC(F)(F)F)c4)n3n2)CC1
# In short: as §1
# [11] = compound: CN1CCN(CCOc2cc(OC3CCOCC3)c3c(Nc4c(Cl)ccc5c4OCO5)ncnc3c2)CC1 [saracatinib]
# In short: as §1
# [12] = compound: CN1CCN(c2nc(C3=C(c4c[nH]c5ccccc45)C(=O)NC3=O)c3ccccc3n2)CC1 [sotrastaurin]
# In short: as §1
# [13] = compound: CN1CC[C@H](c2c(O)cc(O)c3c(=O)cc(-c4ccccc4Cl)oc23)[C@H](O)C1 [alvocidib]
# In short: as §1
# [14] = compound: CN1CCc2c(c3ccccc3n2Cc2ccc(C(=O)NO)cc2)C1 [Tubastatin A]
# In short: as §1
# [15] = compound: CNC(=O)C1=CC=CC=C1NC2=NC(=NC=C2Cl)NC3=C(C=C(C=C3)N4CCOCC4)OC
# In short: as §1
# [16] = compound: CNC(=O)c1ccc(Nc2ncc(C(F)(F)F)c(NCc3nccnc3N(C)S(C)(=O)=O)n2)cc1 [defactinib]
# In short: as §1
# [17] = compound: CNCc1ccc(-c2[nH]c3cc(F)cc4c3c2CCNC4=O)cc1 [rucaparib]
# In short: as §1
# [18] = compound: CNc1nc(-c2ccc3c(N)n[nH]c3c2)cc(N2C[C@@H](C(=O)NC3CCCCC3)CC[C@H]2C)n1
# In short: as §1
# [19] = compound: COC(=O)N[C@@H](C)CNc1nccc(-c2cn(C(C)C)nc2-c2cc(Cl)cc(NS(C)(=O)=O)c2F)n1 [encorafenib]
# In short: as §1
# [20] = compound: COC(=O)[C@H](CCSC)NC(=O)C1=C(C=C(C=C1)NC[C@H](CS)N)C2=CC=CC=C2
# In short: as §1
# UniProt Q14980, sequence (Q14980 whole entry, looked up): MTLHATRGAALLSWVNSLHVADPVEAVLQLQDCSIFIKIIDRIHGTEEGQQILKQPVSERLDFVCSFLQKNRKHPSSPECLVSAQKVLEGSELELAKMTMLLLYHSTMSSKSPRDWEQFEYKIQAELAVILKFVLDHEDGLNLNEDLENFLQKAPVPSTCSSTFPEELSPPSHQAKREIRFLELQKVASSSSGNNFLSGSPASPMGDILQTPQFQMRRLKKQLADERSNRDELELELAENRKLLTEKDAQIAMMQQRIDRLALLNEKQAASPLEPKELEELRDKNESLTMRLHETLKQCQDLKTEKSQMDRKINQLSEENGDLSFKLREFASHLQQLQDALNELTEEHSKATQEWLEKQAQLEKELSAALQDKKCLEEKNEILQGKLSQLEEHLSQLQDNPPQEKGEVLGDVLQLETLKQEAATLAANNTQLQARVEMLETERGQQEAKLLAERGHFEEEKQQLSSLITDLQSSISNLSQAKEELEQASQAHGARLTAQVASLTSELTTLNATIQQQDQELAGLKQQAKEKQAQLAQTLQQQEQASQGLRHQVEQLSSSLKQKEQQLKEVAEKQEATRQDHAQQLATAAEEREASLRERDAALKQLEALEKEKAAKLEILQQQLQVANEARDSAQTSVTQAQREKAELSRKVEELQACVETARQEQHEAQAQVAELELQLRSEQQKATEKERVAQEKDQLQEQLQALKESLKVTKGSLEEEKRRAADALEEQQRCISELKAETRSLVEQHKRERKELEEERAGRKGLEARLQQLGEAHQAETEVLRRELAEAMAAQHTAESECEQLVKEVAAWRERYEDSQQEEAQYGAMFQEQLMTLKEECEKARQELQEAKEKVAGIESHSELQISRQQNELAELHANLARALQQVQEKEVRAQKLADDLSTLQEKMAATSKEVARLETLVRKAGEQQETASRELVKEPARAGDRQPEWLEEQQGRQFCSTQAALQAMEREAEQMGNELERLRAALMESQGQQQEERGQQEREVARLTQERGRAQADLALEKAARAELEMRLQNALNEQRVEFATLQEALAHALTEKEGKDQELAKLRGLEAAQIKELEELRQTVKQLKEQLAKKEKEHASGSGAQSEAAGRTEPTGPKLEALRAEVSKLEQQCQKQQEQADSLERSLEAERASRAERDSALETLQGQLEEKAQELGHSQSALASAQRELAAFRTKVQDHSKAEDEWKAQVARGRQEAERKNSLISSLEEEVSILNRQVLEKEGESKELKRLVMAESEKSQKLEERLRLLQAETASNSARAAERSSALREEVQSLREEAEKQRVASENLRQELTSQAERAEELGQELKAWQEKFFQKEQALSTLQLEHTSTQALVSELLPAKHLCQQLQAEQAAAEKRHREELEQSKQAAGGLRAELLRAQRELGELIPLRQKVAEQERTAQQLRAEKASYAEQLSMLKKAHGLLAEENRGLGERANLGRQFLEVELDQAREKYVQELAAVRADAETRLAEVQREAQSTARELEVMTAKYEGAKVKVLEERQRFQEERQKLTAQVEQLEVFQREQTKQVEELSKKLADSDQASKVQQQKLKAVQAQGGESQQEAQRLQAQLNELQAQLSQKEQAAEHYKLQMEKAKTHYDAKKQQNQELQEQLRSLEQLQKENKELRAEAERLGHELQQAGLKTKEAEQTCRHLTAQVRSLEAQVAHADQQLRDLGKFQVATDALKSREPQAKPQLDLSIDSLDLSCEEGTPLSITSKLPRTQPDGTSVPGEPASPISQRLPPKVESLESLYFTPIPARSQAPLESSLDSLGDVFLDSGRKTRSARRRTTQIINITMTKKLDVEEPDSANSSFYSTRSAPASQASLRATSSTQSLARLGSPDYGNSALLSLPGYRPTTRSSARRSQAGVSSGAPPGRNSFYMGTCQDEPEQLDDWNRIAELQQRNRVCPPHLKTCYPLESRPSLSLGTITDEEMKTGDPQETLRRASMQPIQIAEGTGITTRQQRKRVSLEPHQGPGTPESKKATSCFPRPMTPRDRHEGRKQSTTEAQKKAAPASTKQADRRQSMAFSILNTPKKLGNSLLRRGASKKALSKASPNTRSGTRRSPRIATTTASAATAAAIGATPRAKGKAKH
# UniProt Q7Z3U7, sequence (Q7Z3U7 whole entry, looked up): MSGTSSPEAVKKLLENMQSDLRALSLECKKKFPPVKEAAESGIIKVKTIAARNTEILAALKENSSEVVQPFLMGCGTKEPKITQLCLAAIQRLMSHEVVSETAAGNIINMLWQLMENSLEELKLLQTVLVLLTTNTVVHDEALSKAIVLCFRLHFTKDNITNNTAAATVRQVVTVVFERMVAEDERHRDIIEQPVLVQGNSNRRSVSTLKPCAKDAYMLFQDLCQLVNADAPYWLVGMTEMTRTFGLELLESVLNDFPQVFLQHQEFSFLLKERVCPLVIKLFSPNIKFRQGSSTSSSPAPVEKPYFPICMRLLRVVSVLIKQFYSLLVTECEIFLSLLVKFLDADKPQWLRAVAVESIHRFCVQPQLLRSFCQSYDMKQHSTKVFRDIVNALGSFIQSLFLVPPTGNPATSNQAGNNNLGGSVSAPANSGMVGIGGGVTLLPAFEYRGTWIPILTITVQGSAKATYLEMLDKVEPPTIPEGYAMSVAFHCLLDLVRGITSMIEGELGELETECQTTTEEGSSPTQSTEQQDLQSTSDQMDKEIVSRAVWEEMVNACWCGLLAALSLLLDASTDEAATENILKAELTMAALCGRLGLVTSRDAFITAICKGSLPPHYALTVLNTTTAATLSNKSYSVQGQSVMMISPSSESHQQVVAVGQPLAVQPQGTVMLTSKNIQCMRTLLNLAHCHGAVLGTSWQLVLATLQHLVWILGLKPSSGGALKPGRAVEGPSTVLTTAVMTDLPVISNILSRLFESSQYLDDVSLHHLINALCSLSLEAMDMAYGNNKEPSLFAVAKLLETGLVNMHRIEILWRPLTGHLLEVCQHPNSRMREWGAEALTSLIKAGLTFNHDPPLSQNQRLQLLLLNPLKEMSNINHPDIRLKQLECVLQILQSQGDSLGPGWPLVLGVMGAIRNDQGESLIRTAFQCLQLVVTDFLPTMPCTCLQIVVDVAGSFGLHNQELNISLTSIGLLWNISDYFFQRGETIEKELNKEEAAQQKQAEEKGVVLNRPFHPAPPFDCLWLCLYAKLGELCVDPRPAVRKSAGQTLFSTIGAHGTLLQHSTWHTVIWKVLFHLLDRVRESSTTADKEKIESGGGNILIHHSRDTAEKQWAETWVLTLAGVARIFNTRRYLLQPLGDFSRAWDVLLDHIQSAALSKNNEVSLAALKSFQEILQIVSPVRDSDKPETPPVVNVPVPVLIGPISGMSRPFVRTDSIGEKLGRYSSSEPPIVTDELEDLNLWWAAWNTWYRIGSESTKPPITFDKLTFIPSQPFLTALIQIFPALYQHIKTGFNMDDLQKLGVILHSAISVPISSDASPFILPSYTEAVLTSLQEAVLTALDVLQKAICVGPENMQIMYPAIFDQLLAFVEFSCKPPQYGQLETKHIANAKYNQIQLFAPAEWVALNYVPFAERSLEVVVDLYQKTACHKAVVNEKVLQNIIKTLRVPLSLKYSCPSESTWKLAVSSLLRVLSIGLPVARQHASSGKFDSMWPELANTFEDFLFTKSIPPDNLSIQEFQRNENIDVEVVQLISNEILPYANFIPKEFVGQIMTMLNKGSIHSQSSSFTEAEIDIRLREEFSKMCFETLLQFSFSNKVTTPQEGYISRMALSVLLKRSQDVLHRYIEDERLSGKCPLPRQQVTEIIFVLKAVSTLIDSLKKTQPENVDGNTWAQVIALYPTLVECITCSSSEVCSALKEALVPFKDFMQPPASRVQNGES
# UniProt Q16795, sequence (Q16795 whole entry, looked up): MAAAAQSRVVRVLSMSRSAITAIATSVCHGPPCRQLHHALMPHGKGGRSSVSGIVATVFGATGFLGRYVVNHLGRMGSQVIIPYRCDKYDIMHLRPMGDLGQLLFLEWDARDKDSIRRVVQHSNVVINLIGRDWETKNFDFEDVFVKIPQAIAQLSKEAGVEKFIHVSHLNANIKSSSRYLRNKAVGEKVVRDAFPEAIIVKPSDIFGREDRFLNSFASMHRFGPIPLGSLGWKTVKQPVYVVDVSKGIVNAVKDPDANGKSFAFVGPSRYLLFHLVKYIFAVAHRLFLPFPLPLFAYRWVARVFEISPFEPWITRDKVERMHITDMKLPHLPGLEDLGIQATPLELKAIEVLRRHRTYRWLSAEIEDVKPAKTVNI
# UniProt P00846, sequence (P00846 whole entry, looked up): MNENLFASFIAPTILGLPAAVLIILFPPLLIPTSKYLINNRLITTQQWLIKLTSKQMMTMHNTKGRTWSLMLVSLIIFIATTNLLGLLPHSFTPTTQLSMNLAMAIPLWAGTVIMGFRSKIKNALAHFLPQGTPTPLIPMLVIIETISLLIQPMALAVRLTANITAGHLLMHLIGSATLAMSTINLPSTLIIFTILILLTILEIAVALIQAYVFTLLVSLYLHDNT
# UniProt O00566, sequence (O00566 whole entry, looked up): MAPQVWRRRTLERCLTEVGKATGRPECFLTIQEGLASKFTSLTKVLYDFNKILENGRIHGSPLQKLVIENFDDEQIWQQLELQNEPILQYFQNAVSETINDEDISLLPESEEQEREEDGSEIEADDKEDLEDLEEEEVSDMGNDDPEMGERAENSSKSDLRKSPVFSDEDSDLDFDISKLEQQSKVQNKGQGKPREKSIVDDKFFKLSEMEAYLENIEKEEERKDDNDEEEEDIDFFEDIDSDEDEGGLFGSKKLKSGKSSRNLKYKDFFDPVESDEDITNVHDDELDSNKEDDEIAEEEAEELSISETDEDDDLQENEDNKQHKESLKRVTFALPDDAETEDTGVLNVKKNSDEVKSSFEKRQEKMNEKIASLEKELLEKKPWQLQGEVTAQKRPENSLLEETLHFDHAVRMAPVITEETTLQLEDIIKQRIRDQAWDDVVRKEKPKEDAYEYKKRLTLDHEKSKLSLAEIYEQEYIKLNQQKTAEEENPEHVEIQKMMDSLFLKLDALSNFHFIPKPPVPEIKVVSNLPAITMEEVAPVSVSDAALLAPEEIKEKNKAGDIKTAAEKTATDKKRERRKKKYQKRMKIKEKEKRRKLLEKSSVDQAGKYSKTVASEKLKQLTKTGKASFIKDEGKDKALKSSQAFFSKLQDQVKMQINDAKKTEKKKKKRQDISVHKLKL
Target,log2 fold change [1],log2 fold change [2],log2 fold change [3],log2 fold change [4],log2 fold change [5],log2 fold change [6],log2 fold change [7],log2 fold change [8],log2 fold change [9],log2 fold change [10],log2 fold change [11],log2 fold change [12],log2 fold change [13],log2 fold change [14],log2 fold change [15],log2 fold change [16],log2 fold change [17],log2 fold change [18],log2 fold change [19],log2 fold change [20]
OTUD6B (UniProt Q8N6M0),-0.163,-0.435 (active),0.036,0.094,-0.032,-0.055,0.066,0.09,-0.019,-0.137,-0.009,-0.035,-0.147,-0.007,-0.008,-0.138,0.019,0.001,0.122,-0.055
NDUFS8 (UniProt O00217),-0.103,-0.097,-0.005,0.039,-0.003,-0.043,0,0.039,-0.069,-0.41 (active),-0.011,-0.061,-0.081,-0.04,-0.037,-0.009,-0.093,0.017,0.059,-0.026
NNMT (UniProt P40261),0.003,-0.197,0.023,0.039,0.017,-0.068,-0.042,0.007,-0.025,-0.152,-0.041,0.01,-0.087,-0.081,0.016,0.004,-0.078,0.021,-0.021,0.038
MRPS17 (UniProt Q9Y2R5),-0.111,-0.018,0.022,-0.043,-0.059,0.043,0.069,0.057,0.022,-0.016,-0.017,-0.138,0.002,0.072,0.105,0.096,0.185,0.096,0.016,-0.047
NGLY1 (UniProt Q96IV0),-0.07,-0.367 (active),0.04,-0.071,-0.045,-0.03,0.055,0.01,0.044,-0.116,-0.04,-0.135,-0.002,-0.04,0.01,-0.026,0.161,0.05,0.159,-0.064
MPHOSPH10 (UniProt O00566),0.099,-0.155,0.084,-0.26,-0.028,0.182,-0.012,0.089,0.314,0.133,-0.123,-0.061,0.086,0.098,-0.023,0.11,0.229,-0.081,0.214,0.045
NEDD4L (UniProt Q96PU5),-0.02,-0.425 (active),0.03,0.012,-0.015,-0.09,0.023,0.029,0.039,-0.099,-0.014,-0.063,-0.121,0.057,0.068,-0.135,0.002,-0.059,0.03,-0.023
NDUFA12 (UniProt Q9UI09),-0.135,-0.244,0.081,0.046,-0.063,-0.173,0.119,0.082,-0.054,-0.632 (active),0.029,-0.017,-0.094,0,-0.027,-0.037,-0.061,0.031,0.05,-0.018
NAA38 isoform 2 (UniProt Q9BRA0),-0.045,-0.017,-0.025,0.029,0.265 (active),-0.127,-0.026,0.017,-0.095,0.064,-0.02,0.009,-0.108,0.081,-0.044,-0.101,0.023,0.044,0.022,-0.058
MT-ATP6 (UniProt P00846),0.043,-0.091,-0.057,0.105,-0.053,-0.152,-0.095,0.502,-0.239,-0.16,0.253,-0.059,-0.058,0.122,-0.018,-0.095,0.06,-0.176,0.016,0.05
MON2 isoform 5 (UniProt Q7Z3U7),-0.125,-0.377 (active),0.06,0.023,0,-0.028,0.031,0.062,-0.064,-0.158,-0.089,-0.001,-0.056,-0.005,0.02,-0.011,0.01,0.044,0.026,-0.025
NUDCD2 (UniProt Q8WVJ2),-0.177,-0.566 (active),0.056,-0.098,-0.042,0.021,0.081,0.093,0.023,-0.291,-0.115,-0.123,-0.139,0.051,0.002,-0.256,-0.053,0,0.048,0
NUMA1 (UniProt Q14980),0.065,0.034,0.039,-0.044,-0.031,0.068,0.003,-0.035,0.115,-0.191,-0.069,-0.235,-0.063,0.14,-0.057,-0.017,0.118,0.055,0.174,-0.009
MRPS18B (UniProt Q9Y676),0.028,-0.039,0.09,0.042,-0.075,-0.021,0.041,-0.069,-0.01,-0.087,-0.038,0.082,-0.059,0.125,0.007,-0.016,0.065,0.225,0.034,-0.027
NPEPPS (UniProt P55786),-0.005,-0.023,0.079,-0.022,0.082,-0.102,0.007,0.046,-0.098,-0.141,-0.013,0.108,-0.077,0.012,-0.082,-0.004,0.013,0.075,-0.032,0.231 (active)
NDUFA9 (UniProt Q16795),-0.082,-0.26 (active),0.073,0.03,-0.029,-0.053,0.035,0.064,-0.017,-0.367 (active),-0.003,-0.008,-0.022,-0.013,-0.034,-0.011,-0.038,0.036,0.048,-0.004
